{
  "source": "PubChem BioAssay (Tox21)",
  "note": "Inconclusive results are not listed. Values without a mark were called inactive. Calls follow the shape of the dose curve; as a rule, active = well fitted cell-killing curve with a large enough effect in the repeat runs; inconclusive = weak or mixed curves, or effect the other way; inactive = flat fitted curve, though single readings scatter. % is scaled to controls: 0 for no effect and ±100 for the full control effect.",
  "data": [
    {"experiment": "qHTS assay to identify small molecule antagonists of the estrogen receptor alpha (ER-alpha) signaling pathway using the BG1 cell line in the presence of 0.1 nM 17-beta-estradiol - cell viability counter screen (AID 1259241); also: nearly all actives have a fitted effect of over 40% in size", "conditions": "VM7Luc4E2 (BG1) viability, CellTiter-Fluor protease, 22 h, 0.1 nM estradiol agonist added; series mostly up to 92.4 µM; activity change, negative = cytotoxicity: at the top concentration", "excerpt": "National Center for Advancing Translational Sciences [NCATS]\nNIH Chemical Genomics Center [NCGC]\nU.S. Environmental Protection Agency [EPA]\nNational Institutes of Environmental Health Sciences [NIEHS]\nNational Toxicology Program [NTP]\nU.S. Food and Drug Administration [FDA]\nEstrogen receptor (ER), a member of the nuclear hormone receptor plays an important role in development, metabolic homeostasis and reproduction. Two subtypes of ER, ER-alpha and ER-beta, have similar expression patterns with some uniqueness in both types. Endocrine disrupting chemicals (EDCs) and their interactions with steroid hormone receptors like ER causes disruption of normal endocrine function. Therefore, it is important to understand the effect of environmental chemicals in ER signaling pathway. For identifying ER antagonists, VM7Luc4E2 cell line was used to screen against Tox21 compound libraries.\nVM7Luc4E2 cell line (provided by Denison MS, University of California) endogenously express full-length ER-alpha and is stably transfected with a plasmid containing four estrogen responsive elements (ERE) upstream of a luciferase reporter gene. The current screening for identification of ER-alpha inhibitors against Tox21 compound libraries used lower concentration (0.1 nM) of 17beta-Estradiol as a stimulator. The cytotoxicity of the Tox21 compound libraries against VM7Luc4E2 cell line was tested by measuring live-cell protease activity using CellTiter-Fluor assay in the same wells.\nTox21 Assay Protocol Summary:\nVM7Luc4E2 cells were cultured in phenol red free assay medium containing 10% charcoal stripped FBS for 5 days prior to the assay. The cells were dispensed at 4,000 cells/well in 4 uL of assay medium into white wall/solid-bottom 1536-well plates (Corning Life Sciences, Corning, NY) using a Multidrop Combi (ThermoFisher Scientific, Waltham, MA) dispenser. After the assay plates were incubated at 37C and 5% CO2 for 24 hr, 23 nL of compounds dissolved in DMSO, positive controls or DMSO only was transferred to the assay plates by a Pintool station (Kalypsys, San Diego, CA). The transfer of compounds was followed by the addition of 1 uL of 0.1 nM (final concentration) agonist (17beta-Estradiol)/assay medium using a Flying Reagent Dispenser (FRD, Aurora Discovery, San Diego, CA). The plates were incubated at 37C and 5% CO2 for 22 hr. For cytotoxicity assay, 1 uL of CellTiter-Fluor reagent (Promega Corporation, Madison, WI) was added to each well using the FRD and after 30 min incubation at 37C and 5% CO2, The fluorescence intensity was measured using ViewLux plate reader (PerkinElmer, Shelton, CT).", "values": [
      {"smiles": "CC(=O)O[C@@H]1CC2C3CCc4cc(OC(=O)c5ccccc5)ccc4C3CCC2(C)[C@H]1OC(C)=O", "note": "(stereo not given in full)", "activity change, negative = cytotoxicity": "6.94% [at 42.5 µM]"},
      {"smiles": "CCCCC(CC)COC(=O)CC#N", "note": "(stereo not given)", "activity change, negative = cytotoxicity": "-0.195%"},
      {"smiles": "C=C(C)C(=O)OCCCC", "activity change, negative = cytotoxicity": "6.61%"},
      {"smiles": "CC(C)(C)NCC(O)COc1cccc2c1CCC(=O)N2", "note": "(stereo not given)", "activity change, negative = cytotoxicity": "6.89% [at 42.5 µM]"},
      {"smiles": "NS(=O)(=O)c1cc2c(cc1C(F)(F)F)NCNS2(=O)=O", "activity change, negative = cytotoxicity": "-0.0481% [at 42.5 µM]"},
      {"smiles": "CCCCCCCOC(C)=O", "activity change, negative = cytotoxicity": "3.87%"},
      {"smiles": "CCCCN1C(=O)c2ccccc2C1=O", "activity change, negative = cytotoxicity": "-12.2%"},
      {"smiles": "BrCCOc1ccccc1", "activity change, negative = cytotoxicity": "4.22%"},
      {"smiles": "CCOC(=O)c1ccc(N(C)C)cc1", "activity change, negative = cytotoxicity": "9.1%"},
      {"smiles": "CCCC(=O)CC", "activity change, negative = cytotoxicity": "1.03%"},
      {"smiles": "Clc1cc(Cl)c(Cl)c(Cl)c1Cl", "activity change, negative = cytotoxicity": "0.822%"},
      {"smiles": "CCC(C)c1nccnc1OC", "note": "(stereo not given)", "activity change, negative = cytotoxicity": "5.94%"},
      {"smiles": "CCCC(C)C(O)CC", "note": "(stereo not given)", "activity change, negative = cytotoxicity": "2.36%"},
      {"smiles": "CC12CCCC=C1C(=O)OC2=O", "note": "(stereo not given)", "activity change, negative = cytotoxicity": "1%"},
      {"smiles": "CN1C(CCl)Nc2cc(Cl)c(S(N)(=O)=O)cc2S1(=O)=O", "note": "(stereo not given)", "activity change, negative = cytotoxicity": "0.643% [at 42.5 µM]"},
      {"smiles": "Nc1nc(Cl)cc(Cl)n1", "activity change, negative = cytotoxicity": "0.168%"},
      {"smiles": "Cc1nnc(C(=O)NC(C)(C)c2nc(C(=O)NCc3ccc(F)cc3)c(O)c(=O)n2C)o1", "activity change, negative = cytotoxicity": "1.32% [at 42.5 µM]"},
      {"smiles": "CCCCC(O)/C=C(C)/C=C/C=C/C(=O)N1CCCC1=O", "note": "(stereo not given)", "activity change, negative = cytotoxicity": "-1.22% [at 42.5 µM]"},
      {"smiles": "CC(=O)OC/C=C(/C)CCC=C(C)C", "activity change, negative = cytotoxicity": "1.22%"},
      {"smiles": "O=CN1CCCCC1", "activity change, negative = cytotoxicity": "1.12%"},
      {"smiles": "CC(C)(C)OC=O", "activity change, negative = cytotoxicity": "12.1%"},
      {"smiles": "CC/C=C\\CCOC(=O)c1ccccc1", "activity change, negative = cytotoxicity": "-8.02%"},
      {"smiles": "O=S(=O)(O)c1cc(I)c(O)c2ncccc12", "activity change, negative = cytotoxicity": "2.24% [at 42.5 µM]"},
      {"smiles": "CCOc1ccccc1OCCN[C@H](C)Cc1ccc(OC)c(S(N)(=O)=O)c1", "activity change, negative = cytotoxicity": "-10.2% [at 42.5 µM]"},
      {"smiles": "COC(=O)c1ccc(C(=O)O)cc1", "activity change, negative = cytotoxicity": "-4.5%"},
      {"smiles": "C=CC(=O)OCCOCCOCC", "activity change, negative = cytotoxicity": "3.36%"},
      {"smiles": "CN1CCN(C(=O)C2CCCCC2)CC1", "activity change, negative = cytotoxicity": "1.05% [at 42.5 µM]"},
      {"smiles": "COc1cc(C(=O)NC2CCCNC2)cc(OC)c1OC", "note": "(stereo not given)", "activity change, negative = cytotoxicity": "1.2% [at 42.5 µM]"},
      {"smiles": "CC[N+](C)(CC)CC", "activity change, negative = cytotoxicity": "4.2%"},
      {"smiles": "CC1(C)CC(N)CC(C)(C)N1", "activity change, negative = cytotoxicity": "-11.1%"},
      {"smiles": "C=CCCCCCCCCCCCCCC", "activity change, negative = cytotoxicity": "0.733% [at 19 µM]"},
      {"smiles": "N#Cc1ccccc1C#N", "activity change, negative = cytotoxicity": "4.07%"},
      {"smiles": "O=Cc1ccccc1S(=O)(=O)O", "activity change, negative = cytotoxicity": "3.9%"},
      {"smiles": "CC(C)(C)C(=O)CCc1ccc(Cl)cc1", "activity change, negative = cytotoxicity": "4.19%"},
      {"smiles": "COC(=O)/C=C(\\C)CCC=C(C)C", "activity change, negative = cytotoxicity": "-0.309%"},
      {"smiles": "CSC(=O)c1cccc2nnsc12", "activity change, negative = cytotoxicity": "13.6%"},
      {"smiles": "COc1cc(OC)cc(OC)c1", "activity change, negative = cytotoxicity": "14.5% [at 42.5 µM]"},
      {"smiles": "CC(=O)OCC(=O)[C@@]1(O)CC[C@H]2[C@@H]3CCC4=CC(=O)C=C[C@]4(C)[C@H]3[C@@H](O)C[C@@]21C", "activity change, negative = cytotoxicity": "6.35% [at 42.5 µM]"},
      {"smiles": "CCCOc1ccc(C(=O)OCCN(CC)CC)cc1N", "activity change, negative = cytotoxicity": "-4.79% [at 42.5 µM]"},
      {"smiles": "O=C[C@@H](O)[C@H](O)[C@H](O)CO", "activity change, negative = cytotoxicity": "3.94%"}
    ]}
  ]
}
